PubChem BioAssay (NCATS)
Records with an inconclusive call do not appear. Entries that show only a call come without a potency. Active and inactive are the calls of the source. Calls follow the shape of the dose curve; as a rule, active = well fitted curve in the direction sought with a large enough effect; inconclusive = small, poorly fitted or top-dose-only effect, or another doubt; inactive = no such curve, though single readings can be large; an effect the other way counts as inactive or inconclusive.

Tests used:
UISO = assay: qHTS assay to identify novel small-molecules to repurpose for Merkel cell carcinoma treatment (AID 1296009); details: MCC and control cell lines, CellTiter-Glo viability, 72 h; series mostly up to 46 µM; also: nearly all actives have a fitted effect of over 60% in size
In short: (§1)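 After compound transfer in DMSO, plates were kept 72 hr at 37 degree celsius. Luminescent ATP signal from CellTiter-Glo served as viability measure, normalized against DMSO and no-cell controls.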

WaGa = assay: as above; details: MCC and control cell lines, CellTiter-Glo viability, 72 h; series mostly up to 46 µM
In short: as §1

C33A = assay: Primary qHTS to identify gynecologic anti-cancer compounds using libraries of approved drugs and bioactive compounds (AID 1345084); details: Gynecologic cancer cell panel viability, ATPlite luminescence, 48 h; series mostly up to 57.5 µM; also: nearly all actives have a fitted effect of over 55% in size; also: potency is read from the fitted curve at half-maximal effect
In short: (§2)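 Five-concentration response, 48 h; readout is ATP-driven luciferase luminescence.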

CAOV3 = assay: as above; details: Gynecologic cancer cell panel viability, ATPlite luminescence, 48 h; series mostly up to 57.5 µM
In short: as §2

CASKI = assay: as above; details: Gynecologic cancer cell panel viability, ATPlite luminescence, 48 h; series mostly up to 57.5 µM
In short: as §2

Es-2 = assay: as above; details: Gynecologic cancer cell panel viability, ATPlite luminescence, 48 h; series mostly up to 57.5 µM
In short: as §2

HeLa = assay: as above; details: Gynecologic cancer cell panel viability, ATPlite luminescence, 48 h; series mostly up to 57.5 µM
In short: as §2

Hek293T = assay: as above; details: Gynecologic cancer cell panel viability, ATPlite luminescence, 48 h, control line for the selectivity index; series mostly up to 57.5 µM
In short: as §2

JEG-3 = assay: as above; details: Gynecologic cancer cell panel viability, ATPlite luminescence, 48 h; series mostly up to 57.5 µM
In short: as §2

OV90 = assay: as above; details: Gynecologic cancer cell panel viability, ATPlite luminescence, 48 h; series mostly up to 57.5 µM
In short: as §2

SMILES | Potency (UISO) | Potency (WaGa) | Potency (C33A) | Potency (CAOV3) | Potency (CASKI) | Potency (Es-2) | Potency (HeLa) | Potency (Hek293T) | Potency (JEG-3) | Potency (OV90)
CCOC(=O)NC(O)C(Cl)(Cl)Cl (stereo unspecified) | inactive | inactive | inactive | inactive | inactive | inactive | inactive | inactive | inactive | inactive
CC(Cc1ccc2c(c1)OCO2)NO (stereo unspecified) | inactive | inactive | inactive | inactive | inactive | inactive | inactive | inactive | inactive | inactive
CCOP(=S)(OCC)O/N=C(\C#N)c1ccccc1 | inactive | inactive | inactive | inactive | inactive | inactive | inactive | inactive | inactive | inactive
O=C1CN2CCOC2(c2ccccc2Cl)c2cc(Cl)ccc2N1 (stereo unspecified) | inactive | inactive | inactive | inactive | inactive | inactive | inactive | inactive | inactive | inactive
COP(=O)(OC)C(O)C(Cl)(Cl)Cl (stereo unspecified) | inactive | inactive | inactive | inactive | inactive | inactive | inactive | inactive | inactive | inactive
CCOC(=O)c1cncn1C(C)c1ccccc1 (stereo unspecified) | inactive | inactive | inactive | inactive | inactive | inactive | inactive | inactive | inactive | inactive
C#C[C@]1(O)C=C[C@H]2[C@@H]3CCC4=CC(=O)CC[C@@H]4[C@H]3CC[C@@]21CC | inactive | inactive | inactive | inactive | inactive | inactive | 12.6 µM (active) | inactive | inactive | inactive
C[N+]1(CCC(C(N)=O)(c2ccccc2)c2ccccc2)CCCCC1 | inactive | inactive | inactive | inactive | inactive | inactive | inactive | inactive | inactive | inactive
C1CN2CCC1CC2 | inactive | inactive | inactive | inactive | inactive | inactive | inactive | inactive | inactive | 25.1 µM (active)
CN1C2CCC(C)(C)C1CC(OC(=O)C(O)(c1cccs1)c1cccs1)C2 (stereo unspecified) | inactive | inactive | inactive | inactive | inactive | inactive | inactive | inactive | inactive | –
CCCC(C)C1(CC)C(=O)N=C(S)NC1=O (stereo unspecified) | inactive | inactive | inactive | inactive | inactive | inactive | inactive | inactive | inactive | –
COCC(=O)N(c1c(C)cccc1C)C(C)C(=O)OC (stereo unspecified) | inactive | inactive | inactive | inactive | inactive | inactive | inactive | inactive | inactive | inactive
COc1cc(CC#N)cc(OC)c1OC | inactive | inactive | inactive | inactive | inactive | inactive | inactive | inactive | inactive | inactive
CCCCC1C(=O)NC(=O)N(C2CCCCC2)C1=O (stereo unspecified) | inactive | inactive | inactive | inactive | inactive | inactive | inactive | inactive | inactive | inactive
CC(C(O)c1ccccc1)N(C)C/C=C/c1ccccc1 (stereo unspecified) | inactive | inactive | inactive | inactive | inactive | inactive | inactive | inactive | inactive | –
CN1C(=O)CN=C(c2ccccc2)c2cc([N+](=O)[O-])ccc21 | inactive | inactive | inactive | inactive | inactive | inactive | inactive | inactive | inactive | inactive
O=C(O)c1nn(Cc2ccc(Cl)cc2Cl)c2ccccc12 | inactive | inactive | inactive | inactive | inactive | inactive | inactive | inactive | inactive | –
OC(c1ccccc1)(c1ccccc1)C1CCNCC1 | inactive | inactive | inactive | inactive | inactive | inactive | inactive | inactive | inactive | inactive
CC(C)(C)OC(=O)c1ncn2c1[C@@H]1CCCN1C(=O)c1c(Br)cccc1-2 | inactive | inactive | inactive | inactive | inactive | inactive | inactive | inactive | inactive | inactive
CCS(=O)(=O)C(C)(C)S(=O)(=O)CC | inactive | inactive | inactive | inactive | inactive | inactive | inactive | inactive | inactive | inactive
COP(=S)(OC)Oc1ccc(S(N)(=O)=O)cc1 | inactive | inactive | inactive | inactive | inactive | inactive | inactive | inactive | inactive | inactive
C[C@H]1C(=O)O[C@@H]2CCN3CC=C(COC(=O)[C@](C)(O)[C@]1(C)O)[C@H]23 | inactive | inactive | inactive | inactive | inactive | inactive | inactive | inactive | inactive | inactive
CCOC(C(=O)OCCN(C)C)(c1ccccc1)c1ccccc1 | inactive | inactive | inactive | inactive | inactive | inactive | inactive | inactive | inactive | –
COc1cc(CC(C)N)cc2c1OCO2 (stereo unspecified) | inactive | inactive | inactive | inactive | inactive | inactive | inactive | inactive | inactive | inactive

SMILES | Potency (UISO) | Potency (WaGa) | Potency (C33A) | Potency (CAOV3) | Potency (CASKI) | Potency (Es-2) | Potency (HeLa) | Potency (Hek293T) | Potency (JEG-3) | Potency (OV90)
Cc1c(Cl)c(=O)oc2cc(OP(=O)(OCCCl)OCCCl)ccc12 | inactive | inactive | inactive | inactive | inactive | inactive | inactive | inactive | inactive | –
NCc1cccnc1 | inactive | inactive | inactive | inactive | inactive | inactive | inactive | inactive | inactive | inactive
C=CCN1CC[C@]23CCCC[C@H]2[C@H]1Cc1ccc(O)cc13 | inactive | inactive | inactive | inactive | inactive | inactive | inactive | inactive | inactive | –
COc1cc(N)c(Cl)cc1C(=O)NC1CN2CCC1CC2 (stereo unspecified) | inactive | inactive | inactive | inactive | inactive | inactive | inactive | inactive | inactive | inactive
CCCC[N+]1(C)[C@@H]2CC(OC(=O)[C@H](CO)c3ccccc3)C[C@H]1[C@@H]1O[C@@H]12 (stereo partly specified) | inactive | inactive | inactive | inactive | inactive | inactive | inactive | inactive | inactive | inactive
CCOC(=O)c1ncn2c1CN(C)C(=O)c1c(I)cccc1-2 | inactive | inactive | inactive | inactive | inactive | inactive | inactive | inactive | inactive | inactive
C[C@@H]1CN(C2CCC(C#N)(c3ccc(F)cc3)CC2)CC[C@]1(C(=O)O)c1ccccc1 (stereo partly specified) | inactive | inactive | inactive | inactive | inactive | inactive | inactive | inactive | inactive | inactive
c1ccc2nc(N3CCNCC3)ccc2c1 | inactive | inactive | inactive | inactive | inactive | inactive | inactive | inactive | inactive | –
COc1ccc(C(=O)N2CCCC2=O)cc1 | inactive | inactive | inactive | inactive | inactive | inactive | inactive | inactive | inactive | inactive
CCC1(c2cccc(O)c2)CCCCN(C)C1 (stereo unspecified) | inactive | inactive | inactive | inactive | inactive | inactive | inactive | inactive | inactive | inactive
Cc1nnc2n1-c1sc(CCC(=O)N3CCOCC3)cc1C(c1ccccc1Cl)=NC2 | inactive | inactive | inactive | inactive | inactive | inactive | inactive | inactive | inactive | inactive
Oc1c(Br)cc(Br)cc1Br | inactive | inactive | inactive | inactive | inactive | inactive | inactive | inactive | inactive | inactive
O=C(CCCCl)c1ccc(F)cc1 | inactive | inactive | inactive | inactive | inactive | inactive | inactive | inactive | inactive | inactive
CCN(CC)Cc1nccn1-c1ccc([N+](=O)[O-])cc1C(=O)c1ccccc1Cl | inactive | inactive | inactive | inactive | inactive | inactive | inactive | inactive | inactive | –
Nc1ccc(N)cc1 | inactive | inactive | inactive | inactive | inactive | inactive | inactive | inactive | inactive | inactive
Nc1ccccc1C(=O)OCC(O)CO (stereo unspecified) | inactive | inactive | inactive | inactive | inactive | inactive | inactive | inactive | inactive | inactive
C[C@]12CC[C@H]3[C@@H](CC=C4C[C@@H](O)CC[C@@]43C)[C@@H]1CC[C@@H]2O | inactive | inactive | inactive | inactive | inactive | inactive | inactive | inactive | inactive | inactive
C[N+](C)(C)CCOC(=O)C(O)(c1ccccc1)c1ccccc1 | inactive | inactive | inactive | inactive | inactive | inactive | inactive | inactive | inactive | inactive
CCNc1nc(Cl)nc(NCC)n1 | inactive | inactive | inactive | inactive | inactive | inactive | inactive | inactive | inactive | inactive
CCN(CC)C(C)C(=O)c1ccccc1 (stereo unspecified) | inactive | inactive | inactive | inactive | inactive | inactive | inactive | inactive | inactive | inactive
COc1ccc2[nH]cc(CCN(C(C)C)C(C)C)c2c1 | inactive | inactive | inactive | inactive | inactive | inactive | inactive | inactive | inactive | inactive
COC(=O)C1=CCCN(C)C1 | inactive | inactive | inactive | inactive | inactive | inactive | inactive | inactive | inactive | inactive
C[N+]1(C)[C@@H]2CC[C@H]1CC(OC(=O)C(CO)c1ccccc1)C2 (stereo partly specified) | inactive | inactive | inactive | inactive | inactive | inactive | inactive | inactive | inactive | inactive
